According to PubChem BioAssay AID1159580 (chemical genetic matrix, 2015):
Values joined by “and” are separate entries in the source; they are usually repeats but may differ in a detail not shown here. Equal values may be shown once. In all, about 5,500 compounds went through this assay and about 2,000 (36%) were called active. About 18% were inconclusive and are not listed. No stated cut-off is given here; in the data, active means normalized growth mostly below about 0.91 (no sharp cut-off); inconclusive means no clear call, values can overlap the other calls; inactive means mostly above about 0.92. The list shows a part of the results.

Assay: chemical genetic growth profiling, strain panel (AID 1159580);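 further: tested at 20 µM; growth read once vehicle control cultures reached saturation at 30 °C; 1 = growth at the plate median or of vehicle wells; lower values mean less growth of the strain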
Conditions: S. cerevisiae deletion strains, growth OD
[1] = locus YPL055C, strain LGE1, active compounds read low
[2] = locus YPL241C, strain CIN2, active compounds read low

Measured: normalized growth

Cc1cc(C)c(NC(=O)C[C@H](CC(=O)O)c2cccc3ccccc23)c(C(=O)N2CCC3(CCCC3)CC2)c1
inactive: locus YAL040C, strain CLN3, active compounds read low 1.01 | locus YCL061C, strain MRC1 (second series), active compounds read low 0.986 | locus YDR363W, strain ESC2, active compounds read low 0.973 | locus YER002W, strain NOP16, active compounds read low 0.975 | locus YGR078C, strain PAC10, active compounds read low 0.972 | locus YGR229C, strain SMI1, active compounds read low 1.01 | locus YMR263W, strain SAP30, active compounds read low 0.995 | locus YNL175C, strain NOP13, active compounds read low 0.976 | locus YNL197C, strain WHI3, active compounds read low 0.964 | locus YNL224C, strain SQS1, active compounds read low 0.977 | locus YNL322C, strain KRE1, active compounds read low 0.99 | locus YOR083W, strain WHI5 (second series), active compounds read low 0.977 | [1] 0.972 | [2] 0.987

CC(C)(C#N)O[C@@H]1O[C@H](CO)[C@@H](O)[C@H](O)[C@H]1O
inactive: locus YAL013W, strain DEP1, active compounds read low 1 | locus YAL021C, strain ccr4, active compounds read low 1.01 | locus YAL026C, strain drs2, active compounds read low 1 | locus YAL030W, strain snc1, active compounds read low 1 | locus YBL061C, strain skt5, active compounds read low 0.998 | locus YBR009C, strain hhf1, active compounds read low 1 | locus YBR021W, strain FUR4, active compounds read low 1.1 | locus YBR023C, strain chs3, active compounds read low 1 | locus YBR171W, strain sec66, active compounds read low 1.01 | locus YBR229C, strain ROT2, active compounds read low 0.997 | locus YBR231C, strain swc5, active compounds read low 0.998 | locus YBR279W, strain paf1, active compounds read low 1.01 | locus YCL011C, strain gbp2, active compounds read low 1.01 | locus YCL016C, strain dcc1, active compounds read low 1 | locus YCL029C, strain bik1, active compounds read low 0.993 | locus YCL069W, strain vba3, active compounds read low 0.997 | locus YCR088W, strain abp1, active compounds read low 1.01 | locus YDL005C, strain med2, active compounds read low 0.993 | locus YDL035C, strain GPR1, active compounds read low 1.02 | locus YDL040C, strain nat1, active compounds read low 1.01 | locus YDL074C, strain BRE1, active compounds read low 1.02 | locus YDL101C, strain DUN1, active compounds read low 1.01 | locus YDL185W, strain tfp1, active compounds read low 0.983 | locus YDL192W, strain arf1, active compounds read low 0.988 | locus YDR001C, strain nth1, active compounds read low 1.01 | locus YDR069C, strain doa4, active compounds read low 1.03 | locus YDR101C, strain arx1, active compounds read low 0.997 | locus YDR137W, strain rgp1, active compounds read low 1.02 | locus YDR150W, strain NUM1, active compounds read low 1.02 | locus YDR159W, strain sac3, active compounds read low 0.965 | locus YDR162C, strain NBP2, active compounds read low 1.05 | locus YDR195W, strain ref2 0.98 | locus YDR297W, strain sur2, active compounds read low 1.01 | locus YDR318W, strain mcm21, active compounds read low 1 | locus YDR334W, strain swr1, active compounds read low 1 | locus YDR335W, strain msn5, active compounds read low 1 | locus YDR388W, active compounds read low 0.992 | locus YDR392W, strain spt3, active compounds read low 1.02 | locus YDR502C, strain sam2, active compounds read low 0.998 | locus YEL003W, strain gim4, active compounds read low 1.01 | locus YEL037C, strain rad23, active compounds read low 1.01 | locus YEL061C, strain CIN8 (second series), active compounds read low 1.02 | locus YEL061C, strain CIN8, active compounds read low 1 | locus YER015W, strain faa2, active compounds read low 0.998 | locus YER016W, strain bim1, active compounds read low 0.999 | locus YER110C, active compounds read low 0.985 | locus YER111C, strain swi4, active compounds read low 1.01 | locus YER155C, strain BEM2 (second series), active compounds read low 1.02 | locus YER155C, strain BEM2, active compounds read low 0.99 | locus YER167W, strain BCK2, active compounds read low 1.01 | locus YFR010W, strain ubp6, active compounds read low 1.01 | locus YGL078C, strain dbp3, active compounds read low 0.989 | locus YGL086W, strain mad1, active compounds read low 0.997 | locus YGL167C, strain pmr1, active compounds read low 1 | locus YGL173C, strain kem1, active compounds read low 1 | locus YGL227W, strain vid30, active compounds read low 1 | locus YGL240W, strain doc1, active compounds read low 1.01 | locus YGL248W, strain PDE1, active compounds read low 1.01 | locus YGL253W, strain hxk2, active compounds read low 1 | locus YGR135W, strain pre9, active compounds read low 0.975 | locus YGR252W, strain gcn5, active compounds read low 0.979 | locus YHR013C, strain ard1, active compounds read low 0.996 | locus YHR027C, strain rpn1, active compounds read low 0.984 | locus YHR030C, strain SLT2, active compounds read low 0.997 and 1.06 | locus YHR079C, strain IRE1 (second series), active compounds read low 0.994 | locus YHR079C, strain IRE1, active compounds read low 1.07 | locus YHR094C, strain hxt1, active compounds read low 0.984 | locus YHR129C, strain ARP1, active compounds read low 1 | locus YHR142W, strain chs7, active compounds read low 1 | locus YHR200W, strain rpn10, active compounds read low 0.995 | locus YIL066C, strain RNR3, active compounds read low 1.02 | locus YIL073C, strain SPO22, active compounds read low 1 | locus YIL125W, strain kgd1, active compounds read low 1 | locus YIR030C, strain dcg1, active compounds read low 0.998 | locus YJL092W, strain hpr5, active compounds read low 1 | locus YJL095W, strain BCK1 (second series), active compounds read low 1.01 | locus YJL095W, strain BCK1, active compounds read low 1.05 and 0.974 | locus YJL115W, strain asf1, active compounds read low 0.999 | locus YJL129C, strain trk1, active compounds read low 1.03 | locus YJL134W, strain LCB3, active compounds read low 0.993 | locus YJL154C, strain vps35, active compounds read low 1.01 | locus YJL164C, strain tpk1, active compounds read low 1 | locus YJL166W, strain qcr8, active compounds read low 1.01 | locus YJL168C, strain set2, active compounds read low 1 | locus YJL187C, strain SWE1 (second series), active compounds read low 1.03 | locus YJL187C, strain SWE1, active compounds read low 1 | locus YJR043C, strain POL32, active compounds read low 1.02 | locus YJR066W, strain TOR1, active compounds read low 0.981 | locus YJR075W, strain HOC1, active compounds read low 1.02 | locus YKL009W, strain mrt4, active compounds read low 0.982 | locus YKL068W, active compounds read low 0.998 | locus YKL085W, strain MDH1 (second series), active compounds read low 1.01 | locus YKL085W, strain MDH1, active compounds read low 1.01 | locus YKL160W, strain elf1, active compounds read low 1 | locus YKL190W, strain CNB1, active compounds read low 1.02 | locus YKR001C, strain vps1, active compounds read low 1 | locus YKR026C, strain gcn3, active compounds read low 0.997 | locus YKR091W, strain srl3, active compounds read low 1 | locus YLL001W, strain dnm1, active compounds read low 1.01 | locus YLL026W, active compounds read low 0.99 | locus YLL041C, strain sdh2, active compounds read low 1.01 | locus YLR027C, strain aat2, active compounds read low 1 | locus YLR039C, strain RIC1, active compounds read low 1.05 | locus YLR058C, strain SHM2, active compounds read low 1.01 | locus YLR102C, strain apc9, active compounds read low 0.983 | locus YLR113W, strain HOG1, active compounds read low 0.999 | locus YLR221C, strain rsa3, active compounds read low 1.03 | locus YLR258W, strain gsy2, active compounds read low 1.01 | locus YLR262C, strain YPT6 (second series), active compounds read low 1.01 | locus YLR262C, strain YPT6, active compounds read low 1.07 | locus YLR268W, strain sec22, active compounds read low 1 | locus YLR320W, strain mms22, active compounds read low 0.999 | locus YLR330W, strain CHS5, active compounds read low 0.994 | locus YLR342W, strain FKS1 (second series), active compounds read low 1.02 | locus YLR342W, strain FKS1, active compounds read low 1 | locus YLR357W, strain rsc2, active compounds read low 0.971 | locus YLR370C, strain arc18, active compounds read low 1 | locus YLR371W, strain rom2, active compounds read low 0.982 | locus YLR384C, strain iki3, active compounds read low 0.986 | locus YLR418C, strain cdc73, active compounds read low 1.01 | locus YML016C, strain PPZ1, active compounds read low 0.987 | locus YML032C, strain rad52, active compounds read low 1.01 | locus YML120C, strain ndi1, active compounds read low 0.994 | locus YML124C, strain tub3, active compounds read low 0.994 | locus YMR058W, strain fet3, active compounds read low 0.999 | locus YMR078C, strain ctf18, active compounds read low 0.976 | locus YMR125W, strain sto1, active compounds read low 1 | locus YMR129W, active compounds read low 0.996 | locus YMR205C, strain PFK2, active compounds read low 1.02 | locus YMR223W, strain ubp8, active compounds read low 0.984 | locus YMR231W, strain pep5, active compounds read low 0.996 | locus YMR307W, strain GAS1, active compounds read low 0.96 | locus YNL067W, strain RPL9B, active compounds read low 1.04 | locus YNL071W, strain lat1, active compounds read low 1.01 | locus YNL183C, strain NPR1, active compounds read low 0.973 | locus YNL209W, strain ssb2, active compounds read low 1.01 | locus YNL233W, strain BNI4, active compounds read low 1.02 | locus YNL248C, strain rpa49, active compounds read low 0.984 | locus YNL250W, strain rad50, active compounds read low 0.978 | locus YNL271C, strain bni1, active compounds read low 0.987 | locus YNL298W, strain CLA4, active compounds read low 0.987 | locus YNL307C, strain MCK1, active compounds read low 1.02 | locus YNL322C, strain KRE1 (second series), active compounds read low 0.993 | locus YNR049C, strain mso1, active compounds read low 1 | locus YNR052C, strain pop2, active compounds read low 0.984 | locus YOL006C, strain TOP1, active compounds read low 1.06 | locus YOL012C, strain htz1 0.871 | locus YOL147C, strain pex11, active compounds read low 0.995 | locus YOR001W, strain rrp6, active compounds read low 1.01 | locus YOR061W, strain CKA2, active compounds read low 0.997 | locus YOR069W, strain VPS5, active compounds read low 0.99 | locus YOR070C, strain gyp1, active compounds read low 1.01 | locus YOR080W, strain dia2, active compounds read low 1.01 | locus YOR083W, strain WHI5, active compounds read low 1.01 | locus YOR106W, strain vam3, active compounds read low 1.04 | locus YOR136W, strain idh2, active compounds read low 0.985 | locus YOR144C, strain elg1, active compounds read low 0.997 | locus YOR184W, strain ser1, active compounds read low 1.03 | locus YOR231W, strain MKK1, active compounds read low 1.01 | locus YOR265W, strain rbl2, active compounds read low 1.01 | locus YOR270C, strain vph1, active compounds read low 1.22 | locus YOR290C, strain snf2, active compounds read low 1.02 | locus YOR316C, strain cot1, active compounds read low 0.983 | locus YPL051W, strain arl3, active compounds read low 1.01 | [1] 1.06 | locus YPL078C, strain atp4, active compounds read low 1.01 | locus YPL106C, strain sse1, active compounds read low 0.985 | locus YPL240C, strain hsp82, active compounds read low 0.995 | [2] 1.01 | locus YPL256C, strain CLN2, active compounds read low 1.06 | locus YPR119W, strain clb2, active compounds read low 0.996 | locus YPR141C, strain kar3, active compounds read low 0.982 | locus YPR163C, strain tif3, active compounds read low 0.997 | locus YPR167C, strain met16, active compounds read low 1.01 | strain wtn01, active compounds read low 0.984
